# Results taken from the supplement of paper PMC7695840.
# Where a name gives a salt, the structure may show the parent alone.
# Assays:
# [1] = test system: Staphylococcus aureus MW2 delta-mecA (mecA-); assay: normalized GFP fluorescence (growth of mecA- strain) (fraction of control range); higher = more growth of mecA- strain; settings: compound concentration: 150 uM; cefoxitin: subinhibitory; fluorescent label: GFP
# How it was run: (§1)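 Pre-induced S. aureus MW2 cells carrying the gene (DsRed) and deletion cells lacking it (GFP) were combined 1:1 in LB containing a subinhibitory antibiotic dose set each day, then dispensed at 5 µL/well onto 150 μM compound (1.5% DMSO) in 1536-well plates as a single replicate. After 20 h at 37 °C and 90% humidity without shaking, DsRed (540/590) and GFP (485/520) were read. Each channel was scaled per plate between the medians of the single-strain controls, and plates with high untreated ratios and rows with DsRed/GFP >10 were excluded.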
# [2] = test system: Staphylococcus aureus MW2 (mecA+); assay: normalized DsRed fluorescence (growth of mecA+ strain) (fraction of control range); higher = more growth of mecA+ strain; settings: compound concentration: 150 uM; cefoxitin: subinhibitory; fluorescent label: DsRed
# How it was run: as §1
Compound,normalized GFP fluorescence [1],normalized DsRed fluorescence [2]
O=C(C1CCCCC1)N1CC(=O)N2CCc3ccccc3C2C1 (stereo unspecified),0.421,0.542
CN1CCC(=C2c3ccccc3CCc3cccnc32)CC1,0.396,0.798
O=C1CCC(N2C(=O)c3ccccc3C2=O)C(=O)N1 (stereo unspecified),0.261,0.635
OC[C@@H](O)[C@@H](O)[C@H](O)[C@@H](O)CO [Sorbitol (Glucitol)],0.227,1.15
CS(=O)(=O)c1ccc(C2=C(c3ccccc3)C(=O)OC2)cc1,0.195,0.89
CC(C)c1ccc2oc3nc(N)c(C(=O)O)cc3c(=O)c2c1,0.212,0.319
C=C(c1ccc(C(=O)O)cc1)c1cc2c(cc1C)C(C)(C)CCC2(C)C [Bexarotene],0.666,0.742
CC(=O)OCC(=O)NCCCOc1cccc(CN2CCCCC2)c1 [Roxatidine acetate HCl],0.438,0.76
CCOc1ccc(Cc2cc([C@@H]3O[C@H](CO)[C@@H](O)[C@H](O)[C@H]3O)ccc2Cl)cc1 [Dapagliflozin],0.454,0.557
NS(=O)(=O)c1cc2c(cc1C(F)(F)F)NC(Cc1ccccc1)NS2(=O)=O (stereo unspecified),0.428,0.653
Cc1ccc(NC(=O)c2ccc(CN3CCN(C)CC3)cc2)cc1Nc1nc(-c2cccnc2)cs1 [Masitinib (AB1010)],0.0914,0.633
CCCCCCOC(=O)NC(=N)c1ccc(NCc2nc3cc(C(=O)N(CCC(=O)OCC)c4ccccn4)ccc3n2C)cc1 [BIBR-1048 (Dabigatran)],0.0654,0.815
C[C@]12CCC(=O)C=C1CC[C@@H]1[C@@H]2[C@@H](O)C[C@@]2(C)[C@H]1CC[C@]2(O)C(=O)CO,0.268,0.562
